Bioassay records deposited in PubChem BioAssay by The Scripps Research Institute Molecular Screening Center.
LYPLA2 counter: blocks human lysophospholipase 2, a PME1 counter-screen | recombinant LYPLA2, FP-Rh probe fluorescence polarization | hit rate 0.38% among 320,000 | AID 2177 | O95372 | inhibition, % at 5.9 µM;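 active = inhibition above the screen-wide mean plus 3 SD, limit set per campaign, cut at about 26% in these data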;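 note: 0% = LYPLA2 with DMSO and 100% = wells lacking LYPLA2 enzyme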
Target sequence (O95372 whole entry, looked up): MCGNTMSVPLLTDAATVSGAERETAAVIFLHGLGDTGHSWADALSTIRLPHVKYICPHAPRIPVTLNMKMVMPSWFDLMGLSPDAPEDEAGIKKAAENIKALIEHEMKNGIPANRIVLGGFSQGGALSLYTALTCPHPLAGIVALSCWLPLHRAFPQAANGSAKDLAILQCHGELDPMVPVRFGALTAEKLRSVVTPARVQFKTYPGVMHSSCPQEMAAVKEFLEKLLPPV
GSTO1 inh: counter-screen for RBBP9 inhibitors: inhibitors of human GSTO1. AID 1974. inhibition, % at 5.96 µM. hit rate 1.1% among 300,000. recombinant GSTO1, activity-based probe fluorescence polarization. P78417;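 active = inhibition above the campaign mean inhibition plus 3 SD, cut at about 35% in these data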;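 note: 0% = GSTO1-1 with DMSO and 100% = wells lacking GSTO1-1 enzyme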
PME-1 inh: blocks human protein phosphatase methylesterase 1 | Q9Y570 | recombinant PME-1, FP-Rh probe fluorescence polarization | inhibition, % at 5.9 µM | hit rate 0.53% among 320,000;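 active = inhibition above the campaign mean of all compounds plus 3 SD, cut at about 26% in these data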;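 note: competitive labeling of PME-1 active site by serine hydrolase directed probe; 0% = PME-1 with DMSO and 100% = wells lacking PME-1 enzyme; inhibitors block probe labeling so polarization falls and inhibition rises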
LYPLA1 inh: blocks human lysophospholipase 1, a PME1 counter-screen | O75608 | recombinant LYPLA1, FP-Rh probe fluorescence polarization | inhibition, % at 5.9 µM | hit rate 0.16% among 320,000 | AID 2174;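 active = inhibition above the mean of all tested compounds plus 3 SD, set per campaign, cut at about 14% in these data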;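 note: inhibitors block serine hydrolase probe labeling of LYPLA1 so polarization falls; 0% = enzyme with DMSO and 100% = wells lacking LYPLA1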
Target sequence (O75608 whole entry, looked up): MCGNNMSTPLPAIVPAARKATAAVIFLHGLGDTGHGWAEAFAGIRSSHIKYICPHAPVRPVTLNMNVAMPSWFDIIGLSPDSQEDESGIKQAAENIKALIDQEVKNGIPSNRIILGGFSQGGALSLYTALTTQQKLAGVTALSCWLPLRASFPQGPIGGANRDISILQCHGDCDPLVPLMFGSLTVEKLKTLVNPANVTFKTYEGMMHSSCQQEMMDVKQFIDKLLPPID
PREPL inh: inhibitors of human prolyl oligopeptidase-like enzyme PREPL | recombinant PREPL, fluorescence polarization activity-based probe | inhibition, % at 5.96 µM | hit rate 0.68% among 320,000;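 note: 0% = enzyme with DMSO and 100% = wells lacking enzyme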
Fam108B inh: counter-screen for RBBP9 inhibitors: inhibitors of mouse Fam108B; hit rate 0.33% among 300,000; recombinant Fam108B, FP-Rh probe fluorescence polarization; AID 1947; inhibition, % at 9.51 µM;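 active = inhibition above the screen mean inhibition plus 3 SD, computed separately per campaign, cut at about 18% in these data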;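 note: inhibitors lower polarization as less probe binds the enzyme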
GSTO1 inh conf: GSTO1 (human) inhibition, confirmation | shares compounds with GSTO1 inh | recombinant GSTO1, probe fluorescence polarization | inhibition, % at 5.96 µM | hit rate 54% among 2,400 | AID 2176;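 active = inhibition above the primary screen's cutoff, its mean inhibition plus 3 SD, cut at about 35% in these data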;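 note: loss of polarization as inhibitors block binding of rhodamine sulfonate ester activity probe; 0% = GSTO1 with DMSO and 100% = wells lacking GSTO1 enzyme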
LYPLA1 confirm: LYPLA1 (human) inhibition, confirmation counter-screen; shares compounds with LYPLA1 inh; recombinant LYPLA1, FP-Rh probe fluorescence polarization; inhibition, % at 5.9 µM; hit rate 69% among 480; AID 2233;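 active = mean inhibition across replicates above the hit cutoff set in the primary screen, cut at about 15% in these data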;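 note: loss of FP-Rh probe labeling of LYPLA1 seen as lower polarization; 0% = LYPLA1 with DMSO and 100% = wells lacking LYPLA1 enzyme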
LYPLA2 conf: LYPLA2 (human) inhibition, confirmation counter-screen; shares compounds with LYPLA2 counter; recombinant LYPLA2, FP-Rh probe fluorescence polarization; inhibition, % at 5.9 µM; hit rate 72% among 1,100;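 active = mean inhibition across replicates above the hit cutoff set in the primary screen, cut at about 26% in these data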;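 note: blocked labeling of the enzyme by serine hydrolase FP-Rh probe lowers polarization; 0% = enzyme with DMSO and 100% = wells lacking LYPLA2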
PREPL inh cf: human PREPL inhibition, confirmation; shares compounds with PREPL inh; recombinant PREPL, fluorescence polarization activity probe; inhibition, % at 5.96 µM; hit rate 67% among 2,000;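 note: 0% = protein with DMSO and 100% = wells lacking protein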
Starred values were filed as active, the others as inactive; · = not tested or not shown. Most compounds without a hit are left out; they make up all but 1.9% or so of the library. Cut-off read from the data, not from the text of the source, unless noted: active = inhibition above about 43%; inactive = the rest.

SMILES	LYPLA2 counter	GSTO1 inh	PME-1 inh	LYPLA1 inh	PREPL inh	Fam108B inh	GSTO1 inh conf	others
O=C(NC1(C(F)(F)F)Oc2ccc(Cl)cc2O1)N1CCC2(CC1)OCCO2 (stereo not drawn)	6	62*	-9	-1	2	0	7
CN1CCc2cc3c(c4c2C1Cc1ccccc1-4)OCO3 (stereo not drawn)	15	77*	13	6	46*	16	63*	PREPL inh cf=40
O=C1NC(=O)N(CC2CCCO2)C(=O)/C1=C/c1cccs1 (stereo not drawn)	5	5	-5	2	6	-3	·
CCOc1ccccc1N=C1SCCCN1C	-3	10	-2	-1	12	-2	·
O=[N+]([O-])c1cccc2c([As](=O)(O)O)cccc12	-5	16	-3	-3	-7	4	·
CC(C)CN1CCN(Cc2cccc3c2OCO3)CC1CCO (stereo not drawn)	0	1	-2	0	1	2	·
CC(=O)CCC(C)=O	0	·	-3	-2	11	·	·
CCOCCCNC(=O)C1c2cc(OC)c(OC)cc2C(=O)N2CCCCC12 (stereo not drawn)	-7	0	0	-3	4	-1	·
CCC(Oc1cc(Cl)ccc1Cl)C(=O)N1CCC2(CC1)OCCO2 (stereo not drawn)	6	3	-3	2	3	3	·
CC1CCSP(=O)(Oc2ccccc2)O1 (stereo not drawn)	1	0	4	1	4	0	·
CCN(CC)c1ccc(/C=C2/C(=O)NC(=O)N(CC3CCCO3)C2=O)cc1 (stereo not drawn)	-9	43*	-8	-6	15	-2	8
CCC(C)NC(=O)c1c(N)n(CC2CCCO2)c2nc3ccccc3nc12 (stereo not drawn)	-8	38*	11	-2	1	1	58*
Cc1ccccc1NC(=O)Cc1nc(COC(=O)Cc2ccccc2)cs1	47*	·	18	40*	14	·	·	LYPLA1 confirm=-2;LYPLA2 conf=-4
O=C1NC(=O)C(=CN2CCc3ccccc32)C(=O)N1	1	39*	-1	1	-9	2	5
COC(=O)CSC1=NP(=S)(SCC(=O)OC)N2CCCC2=C1C#N (stereo not drawn)	-2	5	-1	-2	5	-3	·
CCOP(=O)(OCC)C(NC(=O)CN1C(=O)c2ccccc2S1(=O)=O)C(Cl)(Cl)Cl (stereo not drawn)	4	-2	2	4	9	4	·
CCC(C)NC(=O)c1c(N)n(Cc2ccc3c(c2)OCO3)c2nc3ccccc3nc12 (stereo not drawn)	3	53*	14	1	4	0	6
Cc1ncc(CNC(=O)N(CCCl)N=O)c(N)n1	2	8	3	-1	-12	0	·
CCN(CC)P(=S)(c1c(C)nc2ccccn12)c1c(C)nc2ccccn12	4	10	-8	-1	5	-2	·
Oc1cccc2nc3ccccc3nc12	-23	70*	6	-1	7	-2	14
NCCNc1ccc([N+](=O)[O-])c2cccnc12	2	13	-3	1	5	4	·
O=c1cccc2n1CC1CC2CN(CC(O)CN2CC3CC(C2)c2cccc(=O)n2C3)C1 (stereo not drawn)	-4	-3	0	0	15	3	·
O=P1(Oc2ccccc2)C[C@@H](O)[C@@H](O)[C@H](COCc2ccccc2)O1 (stereo partly drawn)	5	73*	3	-4	8	-4	5
CCCN1CCc2cc(O)cc3c2[C@H]1Cc1ccc(O)c(O)c1-3	1	89*	5	-8	41	0	3
Cc1c(N=Cc2c(O)n(Cc3ccco3)c(=O)[nH]c2=O)c(=O)n(-c2ccccc2)n1C	0	-5	-1	-4	23	-2	·
SMILES	LYPLA2 counter	GSTO1 inh	PME-1 inh	LYPLA1 inh	PREPL inh	Fam108B inh	GSTO1 inh conf	others
COP(=O)(OC)C(O)C(Cl)(Cl)Cl (stereo not drawn)	1	44*	4	-2	-2	-2	34
O=C(NC1(C(F)(F)F)Oc2ccccc2O1)N1CCC2(CC1)OCCO2	-2	42*	2	-3	6	1	9
Nc1ccccc1Cl	0	·	-8	-1	-6	·	·
O=C(COc1ccc(Br)cc1)N1CCN(Cc2ccc3c(c2)OCO3)CC1	32*	-2	1	6	4	-1	·	LYPLA2 conf=25
Cc1ccc(CN2CCN(CC(=O)N3CCC4(CC3)OCCO4)C2=O)cc1	-12	-3	-8	-2	7	-3	·
C=CCn1c(O)c(C(CC)=Nc2ccc3c(c2)CCC3)c(=O)[nH]c1=O	2	4	-3	1	17	-3	·
COc1c(/C=C2/C(=O)NC(=O)N(C)C2=O)c(CCN(C)C(=O)c2ccccc2)cc2c1OCO2	2	7	7	1	3	-1	·
CC(C)CCNC(=O)c1c(N)n(CC2CCCO2)c2nc3ccccc3nc12 (stereo not drawn)	8	54*	11	0	9	0	57*
COCCNC(=O)c1c(N)n(Cc2ccco2)c2nc3ccccc3nc12	-6	21	-2	-4	13	-1	·
O=c1c2ccccc2nc(/C=C/c2ccc(O)c(O)c2)n1-c1ccccc1	-20	44*	27*	-15	19	-10	7
CCCCn1c(NS(=O)(=O)c2ccccc2)c(C(=O)OCC)c2nc3ccccc3nc21	6	66*	11	-1	18	8	66*
Cc1ccccc1NC(=O)CCl	4	63*	0	3	-6	2	78*
CC(C)(C)OC(=O)c1c(N)n(Cc2ccco2)c2nc3ccccc3nc12	-4	56*	-1	-3	7	-2	3
NCC(O)c1cc(O)c(O)cc1F (stereo not drawn)	0	50*	-1	-4	-9	-3	8
Cn1ncnc2c(=O)n(C)c(=O)nc1-2	96*	94*	44*	77*	44*	78*	92*	LYPLA1 confirm=88*;LYPLA2 conf=96*;PREPL inh cf=54*
CN(C)C(=O)Oc1cccc(OCc2n(C)c3ccccc3[n+]2C)c1	2	5	4	1	8	-3	·
Nc1c(C(=O)OCc2ccccc2)c2nc3ccccc3nc2n1Cc1cccs1	-20	51*	5	-20	19	-9	30
